Reference: PubChem BioAssay (EPA / NIEHS)
Calls of active or inactive are those of the source. The calls were made as follows: active = hit-call score of the fitted dose curve at least 0.9, where 1 is the maximum; inactive = score below 0.9.

assay: BSK_SAg_SRB: Viability Assessment in the BioMAP Diversity Plus: SAg Assay (AID 2283096); conditions: primary human HUVEC with PBMC;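 also: cells read one day after compound addition; hits may be either gain or loss of signal compared with DMSO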
Procedure: BSK_SAg is a cell-based, multiplexed-readout assay that uses umbilical vein endothelium and peripheral blood mononuclear cells, a human vascular primary cell co-culture, with measurements taken at 24 hours after chemical dosing in a 96-well plate.BSK_SAg_SRB is an assay component measured in the BSK_SAg assay. It measures protein content, a form of viability reporter, as detected with absorbance signals by Sulforhodamine staining technology.Data from the assay component BSK_SAg_SRB was analyzed into 1 assay endpoint. This assay endpoint, BSK_SAg_SRB, was analyzed with bidirectional fitting relative to DMSO as the negative control and baseline of activity. Using a type of viability reporter, gain or loss-of-signal activity can be used to understand changes in the signaling. Furthermore, this assay endpoint can be referred to as a primary readout, because this assay has produced multiple assay endpoints where this one serves a signaling function. To generalize the intended target to other relatable targets, this assay endpoint is annotated to the cell morphology intended target family, where the subfamily is cell conformation.
The levels of cell surface (or secreted, indicated by the prefix "s") biomarker endpoints were measured by ELISA. Overt cytotoxicity to cells in confluent adherent cultures (all systems other than the BT system) was assessed by measuring total protein levels using sulforhodamine B (SRB) staining in parallel cultures at the time of biomarker measurements, indicated as SRB endpoints. For proliferation assays for adherent cell types, individual cell types are cultured at sub-confluence and relative cell numbers quantified by SRB staining at time points optimized for each system (48 h: 3C and CASM3C systems; 72 h: BT and HDF3CGF systems; 96 h: SAg system). SRB was performed by staining cells with 0.1% SRB after fixation with 10% TCA and reading wells at 560 nm.Viability and proliferation of PBMC (T cells) was quantified by Alamar Blue reduction for the SAg and BT systems. For PBMC viability (referred to as PBMC Cytotoxicity within the assay endpoint names), cells were plated (75,000/well in a 96-well plate) and then chemical samples added for 1 h before addition of activators, SEB and TSST-1 (20 ng/mL final concentration each). Cells were incubated for 90 h. Then, Alamar Blue (20 uL/well) (Invitrogen, Cat DAL1100) was added for 6 h, and the plates were read with a fluorescence microplate reader at 546/580 nm (excitation/emission). For PBMC proliferation, cells were plated and activated as above but incubated for only 16 h prior to addition of Alamar Blue. Plates were read after 6 h.

SMILES	outcome	AC50
CC1(C)CC(N=C=O)CC(C)(CN=C=O)C1 (stereo not given)	inactive	–
CN1CCCC1=O	inactive	–
Cc1c(C(=O)O)c(O)cc2c1C(=O)c1c(O)c([C@@H]3O[C@H](CO)[C@@H](O)[C@H](O)[C@H]3O)c(O)c(O)c1C2=O	inactive	–
CC=Cc1ccc(O)c(OC)c1	inactive	–
CCCCCC(=O)O	inactive	–
NS(=O)(=O)c1cc2c(cc1Cl)NCNS2(=O)=O	inactive	–
O=c1c(O)c(-c2ccc(O)c(O)c2)oc2cc(O)cc(O)c12	–	31 µM (active)
Clc1cc(Cl)c(Cl)cc1Cl	inactive	–
COC(=O)c1ccc(O)cc1	inactive	–
CCNc1cccc(C)c1	inactive	–
CCCCCCCCCCCC(=O)OC	inactive	–
NCCO	inactive	–
CC(=O)OCCOCCOCCOC(C)=O	inactive	–
c1cc(-c2ccncc2)ccn1	inactive	–
O=[N+]([O-])C(CO)(CO)CO	inactive	–
COCCOC[C@H](CC1(C(=O)NC2CCC(C(=O)O)CC2)CCCC1)C(=O)Oc1ccc2c(c1)CCC2 (stereo not given in full)	inactive	–
COc1ccc2c(c1)c(CC(=O)O)c(C)n2C(=O)c1ccc(Cl)cc1	inactive	–
Cc1cc(NC(=O)C(=O)O)cc(C)c1Oc1ccc(O)c2c1CCC2	inactive	–
CC(=O)OC/C=C(\C)CCC=C(C)C	inactive	–
Oc1ccc2ccccc2c1N=Nc1ccccc1	inactive	–

SMILES	outcome	AC50
CCCCCCCCCCCCCCCCCC(=O)O	inactive	–
Cc1nc(-c2ccc3c(c2)CCN(CCC2CCC(NC(=O)/C=C/c4ccc(F)cc4)CC2)CC3)no1 (stereo not given)	inactive	–
COCCOCCOC	inactive	–
CCCCCCCCCCCCCO	–	37.5 µM (active)
CC1=C(/C=C/C(C)=C/C=C/C(C)=C/CO)C(C)(C)CCC1	inactive	–
CN[C@H]1CC[C@@H](c2ccc(Cl)c(Cl)c2)c2ccc(S(N)(=O)=O)cc21	–	28.8 µM (active)
CC(C)c1ccc(C(=O)N=C(N)N)cc1S(C)(=O)=O	inactive	–
CCCCCCCCCCCCCCCC	inactive	–
Cc1ccc(C(C)C)c(O)c1	inactive	–
O=C(O)Cc1ccccc1Nc1c(Cl)cccc1Cl	inactive	–
COc1cc(C=O)ccc1O	inactive	–
O=C(N[C@@H](Cc1ccccc1)[C@@H](O)C(=O)N1C[C@@H](O)[C@@H](O)C1)c1cc2cc(Cl)ccc2[nH]1	inactive	–
CCCCc1ccc2c(n1)[C@@H](c1ccc(OC)cc1C[C@H](C)C(=O)O)[C@H](C(=O)O)[C@H]2c1ccc2c(c1)OCO2	inactive	–
Cc1nc(C)nc(N2C[C@@H](C)N(c3ccnc([C@@H](C)O)n3)[C@@H](C)C2)n1	inactive	–
Cc1cccc(Nc2cc(Cl)nc(SCC(=O)O)n2)c1C	inactive	–
CCCCCCC(=O)OCC	inactive	–
COc1ccc(S(=O)(=O)N2C(=O)[C@@](c3ccccc3OC)(N3C[C@H](O)C[C@H]3C(=O)N(C)C)c3cc(Cl)ccc32)c(OC)c1	–	29.7 µM (active)
CC1(C)NC(=O)NC1=O	inactive	–
Nc1ccccc1N	inactive	–
CNCc1cc(F)ccc1Oc1ccc(Cl)c(Cl)c1	inactive	–
